Only some compounds are listed: those with a hit (about 3.2% of all), similar ones and a draw of the others.
p53null 32C tox = qHTS Screen for Compounds that Selectively Target Cancer Cells with p53 Mutations: Cytotoxicity of p53 Null Cells at the Permissive Temperature | H1299-neo p53 null cells, ATP luminescence, 24 h, 32C | Potency, µM (series often up to 46.1 µM), usual class: cytotoxic | 0.62% of 55,000 active | AID 903, 2007; note: nearly all actives have a fitted effect of over 55% in size
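AC50 values derive from Hill modelling of qHTS concentration-response data (up to 46 uM) in H1299-neo cells. Cells were treated 24 h at 32C following overnight attachment at 37C; viability was read as cellular ATP.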
p53null 39C kill = qHTS Screen for Compounds that Selectively Target Cancer Cells with p53 Mutations: Cytotoxicity of p53 Null Cells at the Nonpermissive Temperature; H1299 p53-null (neo) cells, 39C, ATPlite viability, 24 h; Potency, µM (series often up to 46.1 µM), hits mostly cytotoxic; 0.97% of 55,000 active; AID 904, 2007; note: nearly all actives have a fitted effect of over 50% in size
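H1299 lung cancer cells, p53-null (H1299-neo) or expressing p53 A138V (H1299-p53A138V), were plated overnight at 37C, then exposed to compounds at up to 46 uM for 24 hr at 39C. Viability was read by ATP-based luminescence.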
S16 viability = Cell viability qHTS assay in S16 Pmp22-F2sN cells. S16 Pmp22-F2sN Schwann cells viability, CellTiter-Glo, 24 h. Potency, µM (highest dose often 57.5 µM), hits mostly cytotoxic. 0.48% of 43,000 active; note: nearly all actives have a fitted effect of over 65% in size
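S16 Schwann cells carrying the Pmp22-F2sN reporter, seeded in 1536-well format, were exposed to library compounds for 24 h at 37C. Viability was read as CellTiter-Glo luminescence after 15 min at room temperature.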
mTORC1 inh = Acumen qHTS Assay for Inhibitors of the mTORC1 Signaling Pathway in MEF (Tsc2-/-, p53-/-) Cells: Sytravon | Tsc2-/- p53-/- MEF, phospho-rpS6 immunofluorescence/PI, 24 h | Potency, µM (doses to about 38.3 µM), usual class: inhibitors | 0.78% of 44,000 active; note: nearly all actives have a fitted effect of over 50% in size
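Tsc2-/-, p53-/- MEFs (empty-vector stable line) in DMEM + 10% FBS were treated with compounds 24 h at 37 degree Celsius, fixed, and immunostained for phospho-rpS6 (Alexa-488) with propidium iodide counterstain. Laser-scanning cytometry gave % positive cells, normalized against 7.5 nM rapamycin and DMSO.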
PMP22 txn prim = Cell-based coincidence reporter assay to measure PMP22 gene transcription in S16 Pmp22-F2sN cells - Primary screen. AID 1508649, 2021. 2% of 43,000 active. S16 Pmp22-F2sN Schwann cells (luciferase reporters placed in the Pmp22 gene), FLuc/NLuc coincidence luminescence, 24 h. Potency, µM (titrated, usually from 57.5 µM), hits mostly inhibitors; active = clear falling dose curves in both reporters; inconclusive = both reporters move, but less clearly or upward; inactive = either reporter flat; the % is the NLuc reporter signal
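S16(c9) Schwann cells with FLuc/NLuc coincidence reporter in the Pmp22 3' UTR; compounds pin-transferred, 24 h at 37C. Dual-luciferase read: FLuc first, then NLuc after Stop&Glo, each 10 min at room temperature.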
NLuc saturating = Biochemical NLuc saturation counterscreen for small molecule modulators of PMP22 gene expression - Nano-Glo assay. shares compounds with PMP22 txn prim. Secreted NLuc enzyme (filtered S16 cell medium), Nano-Glo luminescence. Potency, µM (doses to about 57.5 µM), actives largely listed as inhibitors. 4% of 690 active
NLuc Km counter = Biochemical coelenterazine-based NLuc counterscreen for small molecule modulators of PMP22 gene expression - Km assay | shares compounds with PMP22 txn prim | secreted NLuc enzyme, coelenterazine luminescence, Km conditions | Potency, µM (titrated, usually from 57.5 µM), most hits filed as inhibitors | 5% of 690 active
FLuc counter = Biochemical FLuc counterscreen for small molecule modulators of PMP22 gene expression | shares compounds with PMP22 txn prim | purified P. pyralis FLuc, luminescence, 10 min | Potency, µM (top dose mostly 57.5 µM), actives largely listed as inhibitors | 690 tested, under 10 active
Target sequence (P08659 whole entry, looked up): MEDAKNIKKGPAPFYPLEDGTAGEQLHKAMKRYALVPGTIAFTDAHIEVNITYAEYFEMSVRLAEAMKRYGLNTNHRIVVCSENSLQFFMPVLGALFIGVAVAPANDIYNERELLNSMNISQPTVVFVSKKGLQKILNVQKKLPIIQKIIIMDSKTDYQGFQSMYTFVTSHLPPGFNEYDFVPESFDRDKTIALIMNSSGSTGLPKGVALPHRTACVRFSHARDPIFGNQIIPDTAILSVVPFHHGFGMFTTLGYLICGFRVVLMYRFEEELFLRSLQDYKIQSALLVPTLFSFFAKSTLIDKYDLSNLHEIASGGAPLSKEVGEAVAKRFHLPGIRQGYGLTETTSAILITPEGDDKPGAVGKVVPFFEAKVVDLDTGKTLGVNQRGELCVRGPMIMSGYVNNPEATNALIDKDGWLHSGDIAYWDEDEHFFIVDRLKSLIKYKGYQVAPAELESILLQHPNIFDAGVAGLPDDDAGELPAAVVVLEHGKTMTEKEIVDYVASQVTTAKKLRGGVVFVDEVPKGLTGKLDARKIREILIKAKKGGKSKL
S16 F2sN tox cnf = Cell viability qHTS assay in S16 Pmp22-F2sN cells - Confirmatory screen; Potency, µM (titrated, usually from 57.5 µM), usual class: cytotoxic; S16 Schwann cells viability, CellTiter-Glo ATP luminescence, 24 h; 7% of 690 active; shares compounds with PMP22 txn prim; AID 1508641, 2021
PMP22 txn conf = Cell-based coincidence reporter assay to measure PMP22 gene transcription in S16 Pmp22-F2sN cells - Confirmatory screen; shares compounds with PMP22 txn prim; S16 Schwann cells Pmp22-F2sN, dual luciferase, 24 h; Potency, µM (doses to about 57.5 µM), most hits filed as inhibitors; 22% of 690 active; AID 1508646, 2021; active = clear falling dose curves in both reporters; inconclusive = both reporters move, but less clearly or upward; inactive = either reporter flat; the % is the FLuc reporter signal
PMP22 prot conf = Cell-based HiBiT reporter assay to measure PMP22 protein expression in S16 Pmp22-HiBiT cells - Confirmatory screen; S16 Schwann cells Pmp22-HiBiT, luminescence, 48 h; AID 1508647, 2021; shares compounds with PMP22 txn prim; 95 tested, under 10 active; Potency, µM (highest dose often 27.9 µM), hits mostly inhibitors
Numbers stand for hits; - = inactive; ? = inconclusive; . = not tested or not shown. Unless noted, calls come from the whole dose curve; as a rule, active = well fitted curve in the direction sought with a large enough effect; inconclusive = small, poorly fitted or top-dose-only effect, or another doubt; inactive = no such curve, though single readings can be large; an effect the other way counts as inactive or inconclusive.

SMILES	p53null 32C tox	p53null 39C kill	S16 viability	mTORC1 inh	PMP22 txn prim	NLuc saturating	NLuc Km counter	FLuc counter	S16 F2sN tox cnf	PMP22 txn conf	others
CCOc1ccc(-c2cc(C(=O)N3CCN(c4cccc(C)c4)C(C)C3)c3ccccc3n2)cc1 (configuration not stated)	?	-	?	-	-	.	.	.	.	.
COCCN(Cc1ccco1)C(=O)c1cc2c(Cl)nc3ccc(C)cc3c2s1	-	-	-	-	-	.	.	.	.	.
CCS(=O)(=O)NCCc1csc2nc(-c3ccc(C)cc3)nn12	-	-	-	-	-	.	.	.	.	.
CC1CCCN(S(=O)(=O)c2ccc(N3CCCCS3(=O)=O)cc2)C1 (configuration not stated)	-	-	-	-	?	-	-	-	-	-
CCCC(=O)N(c1ccc2oc(C)c(C(C)=O)c2c1)S(=O)(=O)c1ccc(CC)cc1	-	-	?	-	8.43µM	-	-	-	-	?
CC1=C(C(=O)Nc2ccc(Cl)cc2)C(c2ccccc2)n2ncc(C(=O)Nc3ccccc3)c2N1 (configuration not stated)	-	-	?	?	?	.	.	.	.	.
COC(=O)COc1ccc(-c2nnc(Nc3ccc(O)cc3)c3ccccc23)cc1	-	-	?	?	11µM	12µM	11µM	-	-	?
N=c1n(CCN2CCCCC2)c2ccccc2n1CC(O)COc1ccc(Cl)cc1Cl (configuration not stated)	18µM	13µM	?	3.7µM	12µM	-	-	-	31µM	?
Cc1ccc2sc(N(Cc3cccnc3)C(=O)CCS(=O)(=O)c3ccccc3)nc2c1C	-	-	?	-	?	.	.	.	.	.
Cc1ccc(C)c(CN2C(=O)c3ccccc3S(=O)(=O)c3ccc(C(=O)NCCCN4CCCC(C)C4)cc32)c1 (configuration not stated)	-	?	?	?	?	.	.	.	.	.
COc1cc(-c2noc(CN3CCN(c4ccccc4)CC3)n2)cc(OC)c1OC	-	-	-	-	-	.	.	.	.	.
COc1ccccc1-c1cc(C(F)(F)F)nc(S(=O)(=O)CCCC(=O)Nc2cc(OC)c(OC)c(OC)c2)n1	?	?	-	-	-	.	.	.	.	.
CCOC(=O)c1sc2ccccc2c1S(=O)(=O)N1CCN(c2cccc(OC)c2)CC1	-	-	?	?	6.3µM	-	-	-	-	-
CCOC(=O)c1cc2c(=O)n3ccccc3nc2n(CC(C)C)c1=NC(=O)COc1ccc(Cl)cc1	-	-	-	-	16µM	-	-	-	-	?

Assay outcomes deposited in PubChem BioAssay by National Center for Advancing Translational Sciences (NCATS).
